Reference: the OligoGym collection

Molecular target: FLG
Assay: pooled miR-30 sensor sort-seq; sequence = guide strand
Conditions: shRNA

Sequence	sensor-assay potency score (higher = more potent)
TTGTCTGCTTGCACTTCTGGAT	-0.517
TTGTCTGCTGACACTTCTGGAT	-0.488
AATTGTAACTAACACTTCCGTG	-0.414

Molecular target: FLNC
Assay: as above
Conditions: shRNA

Sequence	sensor-assay potency score (higher = more potent)
TTGTCTGTCACATAGGTGTCTG	-0.552
TTCAGTGACACGTCCGTGGAGG	-0.25
TTGACTGCAGTCCACTGTGAAG	-1.44
TTGAACTTGATGGAGACCTCAT	-0.144
TTTGATTTTGCTGAGGTCCAGC	0.0406
TTGATGTCCACCTTGCTTGGGC	0.144
TGAACTCTGATGACACACCGGT	0.0555
TTGACGGTGAAGGTGTCGTTGT	-0.371
TTGAGGTCACAGGTGCTGCCGA	-0.595
TTGGTGACAATAGTGAAGGTGG	0.0613
TTGATGGTGATGGTGTACCGGC	-1.25
TAGGTGACTTTGCATGTCCCGT	-0.929
TGAGCCATCACCATTGTCCTGG	0.0505
TAGCTGACAGCACATGAGCCAT	-1.71
TTGAGGTGCTCATTGCACCAGC	-0.419
TAGAGCTTCAGGTCTCCCTTGC	0.291
TACTGCACTCGGTAGGTGCCGT	-0.627
TTGTCGGTGATGTTGGGCCGTG	-1.35
TAGGCTGACACCAAGCCTGGGT	-0.0141
TTGAGGTTGAGGTCACAGGTGC	-0.307
TTGTCAGCAAACTTGATGTTGA	-0.54
TTACAGGTGATCTCTGCCTTGG	-0.839
TAGGACACAGTGTACGTGCCAT	-0.557
TAGGAGACAGCATAGGTGCGAT	-0.825

Molecular target: FMNL2
Assay: as above
Conditions: shRNA

Sequence	sensor-assay potency score (higher = more potent)
TAGACTGTCTTTGAATTGCTTC	0.088
TTATAGAGACAGATGCTGCTAT	0.344
TTATCTTTAACTTGTCGTCTTC	0.239
TTATATGCTTTCACAAACCGGA	-0.533
TACAATATTAATAAACTGCATA	-0.855
TTCCATGAGAGCTTGTTCCTGC	0.908
TTGAGTATTTGCATCTTTGTAG	0.305
TAATTCTGCAATTAACTCTTGC	-0.103
TAGCTTTACATATTTCATCAGC	-0.662
TTCTGCAATTAACTCTTGCTGC	-0.158
TTTCTCTAGCTCATGAATCTTT	-0.357
TTCTTCTTTTTCTTTGACCATT	-1.21
